One assay has as its system AA1029. The assay is described as follows: qHTS profiling for inhibitors of Plasmodium falciparum proliferation (AID 504749). Also: nearly all actives have a fitted effect of over 60% in size. The conditions noted are these: P. falciparum in erythrocytes, SYBR Green DNA, 72 h; series mostly up to 28.7 µM. In short, it runs like this: (§1)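 Three-day growth assay of blood-stage parasites in erythrocytes (0.3% parasitemia, 2.5% hematocrit) at 37 C, 5% CO2, quantified by SYBR Green DNA staining after overnight detergent lysis.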
(In general: In qHTS, concentration-response curves come from the screen itself.)

The test system of another assay is CP211. Described as above. The conditions noted are these: P. falciparum in erythrocytes, SYBR Green DNA, 72 h; series mostly up to 28.7 µM. In outline:
as §1

Another assay relates to CP215. The assay is described as above. The settings on record: P. falciparum in erythrocytes, SYBR Green DNA, 72 h; series mostly up to 28.7 µM. In outline: as §1
In the next assay the test system is CP260. Described as above. The conditions noted are these: P. falciparum in erythrocytes, SYBR Green DNA, 72 h; series mostly up to 28.7 µM. In outline: as §1
The subject of the next assay is CP297. The assay is described as above. The settings on record: P. falciparum in erythrocytes, SYBR Green DNA, 72 h; series mostly up to 28.7 µM. In outline: as §1
The subject of the next assay is CP335. The description is as above. The conditions noted are these: P. falciparum in erythrocytes, SYBR Green DNA, 72 h; series mostly up to 28.7 µM. In outline:
as §1

The subject of the next assay is DIV17. The assay is described as above. The conditions noted are these: P. falciparum in erythrocytes, SYBR Green DNA, 72 h; series mostly up to 28.7 µM. In short, it runs like this:
as §1

Another assay relates to ICS. The assay is described as above. The settings on record: P. falciparum in erythrocytes, SYBR Green DNA, 72 h; series mostly up to 28.7 µM. In outline:
as §1

The subject of another assay is JCK. The description is as above. The settings on record: P. falciparum in erythrocytes, SYBR Green DNA, 72 h; series mostly up to 28.7 µM. In outline: as §1
In another assay the test system is N140. The assay is described as above. The settings on record: P. falciparum in erythrocytes, SYBR Green DNA, 72 h; series mostly up to 28.7 µM. In outline:
as §1

Another assay concerns TAB165. The assay is described as above. The settings on record: P. falciparum in erythrocytes, SYBR Green DNA, 72 h; series mostly up to 28.7 µM. In outline:
as §1

The nature of assay [1]: qHTS Assay for Identification of Small Molecule Agonists for Thrombopoietin (TPO) Signaling Pathway (AID 917). In outline:
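Murine Ba/F3 cells expressing human TPO receptor and GPIIb-promoter luciferase, IL-3-starved overnight, given compound plus TPO at 26 pM (EC50). After 24 h at 37 C, 5% CO2, luminescence read.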

Assay [2] deals with Pyruvate kinase PKM (Homo sapiens) (UniProt P14618). The assay is described as follows: qHTS Assay for Inhibitors of Human Muscle Pyruvate Kinase (AID 958). In outline: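 Enzyme was run at intermediate activity so both inhibitors and activators could be detected. ATP formed from ADP and PEP by 0.1 nM human PKM2 during a 1 h room-temperature incubation was quantified by coupled luciferase luminescence.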

In assay [3] the target is Pyruvate kinase (Leishmania mexicana) (UniProt Q27686). In words: qHTS Validation Assay for Activators of Leishmania Mexicana Pyruvate Kinase (AID 959). In outline:
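Eight-point qHTS titrations; enzyme 0.2 nM LmPYK (E451W mutant); substrates 0.5 mM PEP, 0.1 mM ADP; 7 mM MgCl2; 1 h room temperature; PKLight luminescence normalized to neutral control.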

Assay [4] is described as follows: S16 Schwann cell PMP22 intronic element beta-lactamase assay (AID 624044; calls by dose curve; also: potency is read from the fitted curve at half-maximal effect; nearly all actives have a fitted effect of over 15% in size). The conditions noted are these: S16 rat Schwann cells, PMP22 element beta-lactamase FRET, 24 h; ratio activity, negative = inhibition: at 38.3 µM (top of the series). In short, it runs like this: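 Rat S16 Schwann cells with beta-Lac driven by a PMP22 intronic element, compound-treated 24 h at 37 °C. LiveBLAzer FRET B/G read: 460 nm normalized to potassium clavulanate vs DMSO; 535 nm FRET as viability; concentration-effect curves classified.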

The subject of another assay is CP262. In words: qHTS profiling for inhibitors of Plasmodium falciparum proliferation (AID 504749). Also: nearly all actives have a fitted effect of over 60% in size. The settings on record: P. falciparum in erythrocytes, SYBR Green DNA, 72 h; series mostly up to 28.7 µM. In short, it runs like this:
as §1

This passage reports Potency results from PubChem BioAssay (NCATS).

SMILES strings stand for the structures. Records with an inconclusive call do not appear. The source made the active and inactive calls. Unless noted, calls follow the shape of the dose curve; as a rule, active = well fitted curve in the direction sought with a large enough effect; inconclusive = small, poorly fitted or top-dose-only effect, or another doubt; inactive = no such curve, though single readings can be large; an effect the other way counts as inactive or inconclusive.

Sequence of Pyruvate kinase PKM (Homo sapiens) (P14618 whole entry, looked up): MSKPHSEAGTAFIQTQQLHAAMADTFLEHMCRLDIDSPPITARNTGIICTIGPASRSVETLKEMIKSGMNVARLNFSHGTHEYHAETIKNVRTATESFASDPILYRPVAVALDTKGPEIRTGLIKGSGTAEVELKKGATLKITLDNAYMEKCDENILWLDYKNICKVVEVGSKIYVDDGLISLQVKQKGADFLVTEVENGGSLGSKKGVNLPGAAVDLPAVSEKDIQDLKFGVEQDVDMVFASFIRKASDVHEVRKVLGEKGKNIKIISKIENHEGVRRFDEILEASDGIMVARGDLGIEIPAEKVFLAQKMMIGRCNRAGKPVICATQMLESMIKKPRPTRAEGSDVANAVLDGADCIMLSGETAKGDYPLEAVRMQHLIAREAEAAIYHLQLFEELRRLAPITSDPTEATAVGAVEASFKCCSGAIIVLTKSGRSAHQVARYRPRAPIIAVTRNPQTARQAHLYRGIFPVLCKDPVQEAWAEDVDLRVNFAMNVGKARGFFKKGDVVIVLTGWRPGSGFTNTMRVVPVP
Sequence of Pyruvate kinase (Leishmania mexicana) (Q27686 2-499 E452W): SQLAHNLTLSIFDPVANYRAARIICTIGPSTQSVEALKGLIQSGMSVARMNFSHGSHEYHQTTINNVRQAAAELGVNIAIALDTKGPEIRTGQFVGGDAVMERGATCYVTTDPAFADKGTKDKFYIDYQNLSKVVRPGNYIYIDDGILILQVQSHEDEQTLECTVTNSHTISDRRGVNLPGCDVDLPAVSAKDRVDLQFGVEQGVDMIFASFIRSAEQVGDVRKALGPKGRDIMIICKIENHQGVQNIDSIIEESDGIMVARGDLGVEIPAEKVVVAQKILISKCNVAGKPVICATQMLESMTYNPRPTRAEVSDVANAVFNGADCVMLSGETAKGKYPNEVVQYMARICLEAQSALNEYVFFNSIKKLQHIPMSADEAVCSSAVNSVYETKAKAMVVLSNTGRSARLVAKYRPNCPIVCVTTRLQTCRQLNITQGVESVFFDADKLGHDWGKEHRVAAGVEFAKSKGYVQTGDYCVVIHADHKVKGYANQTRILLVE

For the compound `C[C@H](O)[C@@H]1C(=O)N2C(C(=O)O)=C(SCCN=CN)C[C@@H]12`, the Potency result in the assay with AA1029, with CP211, in the assay with CP215, in the assay on CP260, in the assay with CP297 and with CP335 was “inactive” throughout. The Potency result in the assay on DIV17, in the assay with ICS, with JCK, in the assay with N140 and with TAB165 was “inactive” in each case.

In the case of `Nc1ncnc2c1ncn2[C@@H]1O[C@@H](CO)[C@H](O)[C@@H]1O`, in [1], the Potency entry was “inactive”.

Turning to `O=C(/C=C\c1ccc(O)cc1)c1ccc(O)cc1O`, the Potency in assay [2] is 15.8 µM (active). Moreover, in [3], the Potency result is “inactive”.

For `COc1cc([C@H]2c3cc4c(cc3[C@@H](O[C@H]3O[C@H]5CO[C@@H](C)O[C@H]5[C@@H](O)[C@@H]3O)[C@@H]3COC(=O)[C@H]23)OCO4)cc(OC)c1O`, the Potency in assay [4] was 4.46 µM (active). For the same compound, the Potency entry in the assay on CP262 is “inactive”.
